Experimental findings from PubChem BioAssay (EPA / NIEHS) are described below.

For assay [1], the target named is rat Somatostatin Receptor (SST), Sstr1 (gene 25033) (UniProt P28646). As to the kind of experiment: NVS_GPCR_rSST: NovaScreen (NVS) G Protein-Coupled Receptor Assay for rat Somatostatin Receptor (SST) (AID 2283314). In outline:
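Rat forebrain membranes; radioligand displacement read by filter-based scintillation counting 1 h after dosing. Primary screen in duplicate at 25 uM. Actives (e.g., 30% inhibition) were rerun as concentration-response to 50 uM max and fitted against DMSO.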

Assay [2] deals with human Constitutive Androstane Receptor (CAR), NR1I3 (gene 9970) (UniProt Q14994). As to the kind of experiment: NVS_NR_hCAR_Agonist: NovaScreen (NVS) Nuclear Receptor Binding Assay for human Constitutive Androstane Receptor Agonism (CAR) (AID 2283328). In outline:
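Cell-free TR-FRET binding readout with extracted human CAR protein, read 1 h after dosing. Gain of signal fitted against DMSO baseline. Single-concentration duplicates at 25 uM, then concentration-response up to 50 uM for actives.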

Assay [3] addresses rat Opioid Receptor, Non-selective Binding, Oprm1 (gene 25601) (UniProt P33535). The assay is described as follows: NVS_GPCR_rOpiate_NonSelective: NovaScreen (NVS) G Protein-Coupled Receptor Assay for rat Opioid Receptor, Non-selective Binding (AID 2283318). An outline of the steps: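 Rat forebrain membranes, cell-free radioligand binding with filter-based scintillation counting, read 1.5 h after dosing. Primary screen in duplicate at 25 uM; actives retested in concentration series. Loss of signal versus DMSO baseline scored.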

The target in assay [4] is rat Glutamate, AMPA Site (AMPA), Gria1 (gene 50592) (UniProt P19490). As to the kind of experiment: NVS_LGIC_rAMPA: NovaScreen (NVS) Ligand-Gated Ion Channel Assay for rat Glutamate, AMPA Site (AMPA) (AID 2283324). An outline of the steps:
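Rat forebrain membranes; radioligand binding read 1 h after dosing by filtration and scintillation counting. Duplicate single-point screen at 25 uM, then concentration-response to 50 uM for threshold hits (e.g. 30% inhibition); loss of signal vs DMSO.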

Another assay has as its system NCBI gene 24521. As to the kind of experiment: NVS_IC_rKATPCh: NovaScreen (NVS) Ion Channel Assay for rat Potassium Channel, ATP-Sensitive (KATPCh) (AID 2283319). In outline: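 Rat cortical membranes; radioligand binding at ATP-sensitive K channel site, filter-based scintillation counting 2 h after dosing. Single-point duplicate screen at 25 uM, hits rerun in concentration-response up to 50 uM; loss of signal versus DMSO.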

In assay [5] the target is Metabotropic glutamate receptor 1 (Rattus norvegicus) (UniProt P23385). The assay is described as follows: NVS_GPCR_rmMGluR1: NovaScreen (NVS) G Protein-Coupled Receptor Assay for rat Glutamate Metabotropic Receptor 1 (MGluR1) (AID 2283305). In outline: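 Rat cerebellum membrane preparation, radioligand displacement binding read by filter-based scintillation counting 1 hour after dosing. Initial duplicate single-point screen at 25 uM, then concentration-response up to 50 uM; loss of signal versus DMSO baseline scored.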
Chain of Metabotropic glutamate receptor 1 (Rattus norvegicus) (P23385 whole entry, looked up): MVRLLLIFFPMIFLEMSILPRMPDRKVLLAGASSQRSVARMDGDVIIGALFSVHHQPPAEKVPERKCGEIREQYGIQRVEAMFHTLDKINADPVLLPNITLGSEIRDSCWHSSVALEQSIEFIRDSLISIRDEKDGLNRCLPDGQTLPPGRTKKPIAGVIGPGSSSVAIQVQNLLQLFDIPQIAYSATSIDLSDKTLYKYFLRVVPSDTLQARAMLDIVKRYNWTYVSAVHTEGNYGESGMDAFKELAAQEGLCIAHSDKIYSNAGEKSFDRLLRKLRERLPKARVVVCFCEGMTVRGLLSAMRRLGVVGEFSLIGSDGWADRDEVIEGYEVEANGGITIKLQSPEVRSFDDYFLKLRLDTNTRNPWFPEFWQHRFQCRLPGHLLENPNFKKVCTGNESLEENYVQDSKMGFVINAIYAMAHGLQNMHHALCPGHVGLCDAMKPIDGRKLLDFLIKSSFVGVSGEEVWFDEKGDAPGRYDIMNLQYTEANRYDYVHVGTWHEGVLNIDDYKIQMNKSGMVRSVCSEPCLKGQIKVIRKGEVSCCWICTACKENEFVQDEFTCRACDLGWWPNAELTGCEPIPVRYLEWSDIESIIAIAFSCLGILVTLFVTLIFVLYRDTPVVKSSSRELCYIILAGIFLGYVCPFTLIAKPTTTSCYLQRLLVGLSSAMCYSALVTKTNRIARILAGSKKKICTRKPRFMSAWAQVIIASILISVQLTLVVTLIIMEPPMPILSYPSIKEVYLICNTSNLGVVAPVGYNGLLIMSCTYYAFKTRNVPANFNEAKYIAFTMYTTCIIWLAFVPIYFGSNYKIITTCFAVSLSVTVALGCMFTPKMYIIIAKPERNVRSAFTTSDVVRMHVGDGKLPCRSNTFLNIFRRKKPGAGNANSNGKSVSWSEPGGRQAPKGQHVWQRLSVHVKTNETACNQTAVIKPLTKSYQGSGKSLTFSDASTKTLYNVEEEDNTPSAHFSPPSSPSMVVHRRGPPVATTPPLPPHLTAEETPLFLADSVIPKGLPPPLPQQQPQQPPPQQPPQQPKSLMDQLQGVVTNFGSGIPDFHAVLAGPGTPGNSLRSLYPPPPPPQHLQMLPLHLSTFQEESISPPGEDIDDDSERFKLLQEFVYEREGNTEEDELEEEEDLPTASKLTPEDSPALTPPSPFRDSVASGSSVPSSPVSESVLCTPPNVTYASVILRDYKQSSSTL

The target of assay [6] is rat Neurokinin-1 Receptor (NK1), Tacr1 (gene 24807) (UniProt P14600). As to the kind of experiment: NVS_GPCR_rNK1: NovaScreen (NVS) G Protein-Coupled Receptor Assay for rat Neurokinin-1 Receptor (NK1) (AID 2283309). In outline: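 Rat submaxillary gland membranes; radioligand displacement read by filter-based scintillation counting after 1 h. Primary screen in duplicate at 25 uM; actives retested in concentration series; loss of binding fitted versus DMSO.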
Chain of rat Neurokinin-1 Receptor (NK1), Tacr1 (gene 24807) (P14600 whole entry, looked up): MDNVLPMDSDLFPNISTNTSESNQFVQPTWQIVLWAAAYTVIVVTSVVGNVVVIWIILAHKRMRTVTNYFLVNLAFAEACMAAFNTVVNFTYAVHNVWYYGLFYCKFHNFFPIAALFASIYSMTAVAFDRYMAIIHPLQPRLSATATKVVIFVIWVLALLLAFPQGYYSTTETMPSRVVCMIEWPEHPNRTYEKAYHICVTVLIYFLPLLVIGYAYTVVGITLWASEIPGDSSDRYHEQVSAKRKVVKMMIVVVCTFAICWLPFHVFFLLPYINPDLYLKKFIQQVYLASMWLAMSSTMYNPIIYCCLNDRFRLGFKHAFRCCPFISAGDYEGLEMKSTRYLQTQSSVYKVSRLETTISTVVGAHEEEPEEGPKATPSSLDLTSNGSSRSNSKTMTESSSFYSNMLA

The target of assay [7] is rat Vasopressin 1 Receptor (V1), Avpr1a (gene 25107) (UniProt P30560). The assay is described as follows: NVS_GPCR_rV1: NovaScreen (NVS) G Protein-Coupled Receptor Assay for rat Vasopressin 1 Receptor (V1) (AID 2283316). In outline: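 Radioligand binding on rat liver membranes, 1.5 h incubation, filter-based scintillation counting. Single 25 uM screen in duplicate; chemicals meeting threshold (e.g. 30% inhibition) run in concentration-response up to 50 uM.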
Chain of rat Vasopressin 1 Receptor (V1), Avpr1a (gene 25107) (P30560 whole entry, looked up): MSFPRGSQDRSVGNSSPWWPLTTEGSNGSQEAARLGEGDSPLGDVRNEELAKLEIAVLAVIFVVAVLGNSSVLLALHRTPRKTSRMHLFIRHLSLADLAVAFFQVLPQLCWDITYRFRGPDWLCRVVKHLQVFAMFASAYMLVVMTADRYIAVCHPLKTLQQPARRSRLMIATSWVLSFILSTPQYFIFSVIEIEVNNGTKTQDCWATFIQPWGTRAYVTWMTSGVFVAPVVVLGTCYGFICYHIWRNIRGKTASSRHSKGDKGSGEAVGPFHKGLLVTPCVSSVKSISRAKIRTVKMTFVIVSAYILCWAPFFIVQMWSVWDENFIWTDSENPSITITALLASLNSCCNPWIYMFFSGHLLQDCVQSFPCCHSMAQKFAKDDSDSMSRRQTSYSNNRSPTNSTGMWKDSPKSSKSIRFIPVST

Assay [8] concerns the target Sodium channel protein type 1 subunit alpha (Rattus norvegicus) (UniProt P04774). The assay is described as follows: NVS_IC_rNaCh_site2: NovaScreen (NVS) Ion Channel Assay for rat Sodium Channel, Site 2 (NaCh) (AID 2283322).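 Further: hit means loss of radioligand binding signal relative to DMSO so AC50 marks displacement.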 In outline:
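Membranes: rat forebrain. Format: competitive radioligand displacement, filter separation, scintillation readout, 1 h exposure. Primary screen in duplicate at 25 uM; actives retested in concentration series.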

Assay [9] has as its target rat Thyrotropin Releasing Hormone Receptor (TRH), Trhr (gene 25570) (UniProt Q01717). The assay is described as follows: NVS_GPCR_rTRH: NovaScreen (NVS) G Protein-Coupled Receptor Assay for rat Thyrotropin Releasing Hormone Receptor (TRH) (AID 2283329).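 Further: hit means lower bound tracer signal versus DMSO baseline.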 In outline: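 Rat forebrain membrane prep, radioligand displacement, filter scintillation readout at 4 h. Single conc 25 uM, duplicate; actives retested as concentration series. DMSO = negative control/baseline.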

Assay [10] in a line: NVS_IC_rCaDHPRCh_L: NovaScreen (NVS) Ion Channel Assay for rat Calcium Channel, Type L, Dihydropyridine Site (CaDHPRCh_L) (AID 2283320). In outline: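 Radioligand binding to dihydropyridine site on rat cortical membranes, filter-based scintillation counting, 1 h after dosing. Screened in duplicate at 25 uM; actives rerun in concentration-response up to 50 uM. Loss of signal versus DMSO baseline.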

The target of assay [11] is rat Gamma-Aminobutyric Acid Type A Receptor, Non-Selective (GABAR-NonSelective), Gabra1 (gene 29705) (UniProt P62813). The assay is described as follows: NVS_LGIC_rGABAR_NonSelective: NovaScreen (NVS) Ligand-Gated Ion Channel Assay for rat Gamma-Aminobutyric Acid Type A Receptor, Non-Selective (GABAR-NonSelective) (AID 2283326). An outline of the steps: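 Radioligand displacement on rat whole-brain extract, 1 h, filter scintillation readout; signal loss fitted versus DMSO. Primary screen in duplicate at 25 uM; hits (e.g. ≥30% inhibition) retested in concentration-response up to 50 uM.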
Chain of rat Gamma-Aminobutyric Acid Type A Receptor, Non-Selective (GABAR-NonSelective), Gabra1 (gene 29705) (P62813 whole entry, looked up): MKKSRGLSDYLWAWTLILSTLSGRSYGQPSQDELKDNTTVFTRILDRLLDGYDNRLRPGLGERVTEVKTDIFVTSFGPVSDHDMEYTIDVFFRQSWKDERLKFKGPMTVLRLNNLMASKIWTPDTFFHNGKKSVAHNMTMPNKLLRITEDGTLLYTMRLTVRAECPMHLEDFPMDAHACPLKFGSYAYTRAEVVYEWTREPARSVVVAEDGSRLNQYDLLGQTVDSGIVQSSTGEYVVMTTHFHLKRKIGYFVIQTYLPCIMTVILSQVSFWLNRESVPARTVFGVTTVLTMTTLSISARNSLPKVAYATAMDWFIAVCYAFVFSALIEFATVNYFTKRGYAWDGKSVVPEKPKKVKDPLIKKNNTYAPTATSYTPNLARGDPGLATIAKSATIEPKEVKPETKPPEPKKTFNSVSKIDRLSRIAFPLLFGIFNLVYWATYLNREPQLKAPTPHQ

Assay [12] addresses rat Gamma-Aminobutyric Acid Type B Receptor (GABBR), Gabbr1 (gene 81657) (UniProt Q9Z0U4). As to the kind of experiment: NVS_GPCR_rGABBR: NovaScreen (NVS) G Protein-Coupled Receptor Assay for rat Gamma-Aminobutyric Acid Type B Receptor (GABBR) (AID 2283301). An outline of the steps:
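Radioligand displacement on rat cortical membranes, 1 h, filter-based scintillation counting. Primary screen at 25 uM in duplicate; compounds passing threshold re-tested in concentration-response up to 50 uM; loss of binding fitted against DMSO.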

Assay [13] has as its target rat Neonicotinoid receptor (NNR), Chrna7 (gene 25302) (UniProt Q05941). As to the kind of experiment: NVS_LGIC_rNNR_BungSens: NovaScreen (NVS) Ligand-Gated Ion Channel Assay for rat Neonicotinoid receptor (NNR) (AID 2283315). An outline of the steps:
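Radioligand displacement binding on rat cortical membranes, 2.5 h incubation, filtration and scintillation counting. Loss of specific binding fitted relative to DMSO.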

A further assay deals with Adra2b (gene 24174) (UniProt P19328). As to the kind of experiment: NVS_GPCR_rmAdra2B: NovaScreen (NVS) G Protein-Coupled Receptor Assay for hybird cells Adrenergic, Alpha 2B Receptor (Adra2B) (AID 2283306). An outline of the steps:
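Radioligand filter-binding assay on membrane proteins from neuroglioma/blastoma hybrid cells (rodent), 1 h after dosing; scintillation counting, loss of signal vs DMSO. Primary screen in duplicate at 25 uM, actives then run in concentration series.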

Assay [14] addresses rat Glutamate, NMDA Agonist Site (GluNMDA), Grin1 (gene 24408) (UniProt P35439). The assay is described as follows: NVS_LGIC_rGluNMDA_Agonist: NovaScreen (NVS) Ligand-Gated Ion Channel Assay for rat Glutamate, NMDA Agonist Site (GluNMDA) (AID 2283327). An outline of the steps: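 Rat forebrain membranes, radioligand binding in the agonist-site protocol; 1 h after dosing; filter-based scintillation counting. Single-concentration duplicate screen at 25 uM, then concentration-response up to 50 uM for actives; gain-of-signal vs DMSO.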

SMILES strings stand for the structures. Results filed as inconclusive are left out. The source made the active and inactive calls. How the source made its calls: active means hit-call score of the fitted dose curve at least 0.9, where 1 is the maximum; inconclusive means response in the unintended direction; inactive means score below 0.9.

Chain of rat Glutamate, AMPA Site (AMPA), Gria1 (gene 50592) (P19490 whole entry, looked up): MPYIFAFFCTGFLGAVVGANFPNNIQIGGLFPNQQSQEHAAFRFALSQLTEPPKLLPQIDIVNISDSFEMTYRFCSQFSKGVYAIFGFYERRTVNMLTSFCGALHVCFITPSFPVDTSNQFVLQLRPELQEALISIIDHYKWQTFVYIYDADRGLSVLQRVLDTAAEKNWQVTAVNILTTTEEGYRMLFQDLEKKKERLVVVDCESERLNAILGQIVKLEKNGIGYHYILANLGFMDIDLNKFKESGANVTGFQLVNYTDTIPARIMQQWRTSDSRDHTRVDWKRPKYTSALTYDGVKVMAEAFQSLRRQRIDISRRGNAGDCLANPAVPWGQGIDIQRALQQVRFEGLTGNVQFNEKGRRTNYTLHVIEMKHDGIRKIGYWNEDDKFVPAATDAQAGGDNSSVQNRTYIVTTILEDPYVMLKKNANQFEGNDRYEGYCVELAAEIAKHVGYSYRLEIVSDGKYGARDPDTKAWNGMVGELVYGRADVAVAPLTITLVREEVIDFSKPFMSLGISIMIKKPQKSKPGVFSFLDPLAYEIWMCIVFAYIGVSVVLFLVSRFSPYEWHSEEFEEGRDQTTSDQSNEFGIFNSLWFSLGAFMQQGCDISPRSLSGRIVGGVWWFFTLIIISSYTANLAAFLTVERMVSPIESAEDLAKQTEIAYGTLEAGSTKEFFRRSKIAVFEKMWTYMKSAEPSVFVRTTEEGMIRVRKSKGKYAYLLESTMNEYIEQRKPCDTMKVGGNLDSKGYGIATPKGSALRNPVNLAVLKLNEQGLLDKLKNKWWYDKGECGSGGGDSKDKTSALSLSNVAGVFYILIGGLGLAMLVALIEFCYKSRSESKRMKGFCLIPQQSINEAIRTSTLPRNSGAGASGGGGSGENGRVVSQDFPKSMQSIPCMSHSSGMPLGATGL
Chain of rat Opioid Receptor, Non-selective Binding, Oprm1 (gene 25601) (P33535 whole entry, looked up): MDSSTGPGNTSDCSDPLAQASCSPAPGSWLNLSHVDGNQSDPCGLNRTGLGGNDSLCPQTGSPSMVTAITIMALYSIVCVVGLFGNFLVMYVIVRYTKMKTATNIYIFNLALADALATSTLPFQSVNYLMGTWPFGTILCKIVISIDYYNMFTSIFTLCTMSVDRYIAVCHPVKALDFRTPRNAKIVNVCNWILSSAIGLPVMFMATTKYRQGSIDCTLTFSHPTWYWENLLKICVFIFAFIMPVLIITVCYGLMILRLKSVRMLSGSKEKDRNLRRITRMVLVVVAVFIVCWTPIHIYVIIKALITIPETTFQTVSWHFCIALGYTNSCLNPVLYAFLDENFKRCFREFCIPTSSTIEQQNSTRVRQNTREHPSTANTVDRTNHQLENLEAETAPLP
Chain of human Constitutive Androstane Receptor (CAR), NR1I3 (gene 9970) (Q14994 whole entry, looked up): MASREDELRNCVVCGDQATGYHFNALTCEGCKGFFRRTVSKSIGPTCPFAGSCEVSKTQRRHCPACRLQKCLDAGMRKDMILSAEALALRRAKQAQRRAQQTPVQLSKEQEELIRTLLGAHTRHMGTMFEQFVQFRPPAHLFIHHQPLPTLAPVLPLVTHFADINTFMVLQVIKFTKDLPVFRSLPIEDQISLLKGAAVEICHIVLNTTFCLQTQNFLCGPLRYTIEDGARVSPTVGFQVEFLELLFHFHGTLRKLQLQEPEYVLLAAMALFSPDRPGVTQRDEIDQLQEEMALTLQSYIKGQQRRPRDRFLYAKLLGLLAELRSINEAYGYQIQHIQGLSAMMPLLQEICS
Chain of rat Somatostatin Receptor (SST), Sstr1 (gene 25033) (P28646 whole entry, looked up): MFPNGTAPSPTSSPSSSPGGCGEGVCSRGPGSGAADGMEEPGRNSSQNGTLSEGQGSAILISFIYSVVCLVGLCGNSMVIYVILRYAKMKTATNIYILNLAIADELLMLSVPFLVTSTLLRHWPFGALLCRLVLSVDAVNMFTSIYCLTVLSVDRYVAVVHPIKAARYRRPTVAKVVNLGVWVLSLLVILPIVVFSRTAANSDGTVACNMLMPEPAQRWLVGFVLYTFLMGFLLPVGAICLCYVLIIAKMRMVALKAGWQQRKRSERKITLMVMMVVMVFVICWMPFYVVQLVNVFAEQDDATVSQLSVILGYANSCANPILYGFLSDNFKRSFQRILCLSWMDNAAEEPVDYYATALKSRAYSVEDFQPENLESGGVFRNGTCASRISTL
Chain of Adra2b (gene 24174) (P19328 whole entry, looked up): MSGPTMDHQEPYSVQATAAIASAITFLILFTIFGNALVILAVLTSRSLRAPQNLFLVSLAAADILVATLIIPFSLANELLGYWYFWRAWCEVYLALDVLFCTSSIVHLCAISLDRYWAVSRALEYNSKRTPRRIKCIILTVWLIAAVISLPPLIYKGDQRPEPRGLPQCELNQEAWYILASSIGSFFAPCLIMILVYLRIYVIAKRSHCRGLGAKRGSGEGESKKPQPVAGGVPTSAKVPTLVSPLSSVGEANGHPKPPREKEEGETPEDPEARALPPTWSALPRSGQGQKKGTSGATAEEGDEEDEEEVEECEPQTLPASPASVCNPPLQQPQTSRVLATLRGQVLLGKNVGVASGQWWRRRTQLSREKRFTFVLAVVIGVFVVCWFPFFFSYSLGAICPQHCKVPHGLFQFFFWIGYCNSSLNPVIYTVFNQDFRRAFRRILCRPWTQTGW

`CC(C)(C)c1cc(O)c(C(C)(C)C)cc1O`: the AC50 in assay [1] was 3.63 µM (active). In addition, the outcome in assay [2] was inactive.
For the compound `COCCOC[C@H](CC1(C(=O)NC2CCC(C(=O)O)CC2)CCCC1)C(=O)Oc1ccc2c(c1)CCC2` (some centres not stated), the AC50 in assay [1] was 5.45 µM (active). Besides, the result in assay [3] and in assay [4] was inactive.
For the compound `CCCc1cc(=O)[nH]c(=S)[nH]1`, the call with NCBI gene 24521 was inactive.
For `COc1ccc(S(=O)(=O)N2C(=O)[C@@](c3ccccc3OC)(N3C[C@H](O)C[C@H]3C(=O)N(C)C)c3cc(Cl)ccc32)c(OC)c1`, the result in [5] and in [7] was inactive. The AC50 in [6] is 11.3 µM (active); in [8], 39.6 µM (active); in [9], 10.4 µM (active).
`FC(F)(F)C(F)(F)C(F)(F)C(F)(F)C(F)(F)C(F)(F)CCI`: the result in [10] was inactive.
As for `Nc1nc(N)c2nc(CNc3ccc(C(=O)N[C@@H](CCC(=O)O)C(=O)O)cc3)cnc2n1`, the half-maximal activity concentration (AC50) was 25 µM (active) in assay [10] and 23.2 µM (active) in assay [4]. Moreover, the result in assay [11] was inactive.
Turning to `Cc1cccc(Nc2cc(Cl)nc(SCC(=O)O)n2)c1C`, the AC50 in assay [7] was 2.85 µM (active).
Turning to `CC1(C)CC(N=C=O)CC(C)(CN=C=O)C1` (configuration not stated), the result in assay [5] was inactive.
Consider `COc1ccc2c(c1)c(CC(=O)O)c(C)n2C(=O)c1ccc(Cl)cc1`, for which the compound was called inactive in [12].
Regarding `CCCCCCCCCCCCCO`, in [2], the outcome was inactive.
In the case of `CC(C)c1ccc(C(=O)N=C(N)N)cc1S(C)(=O)=O`, the AC50 in assay [3] was 5.07 µM (active); in [8], 34 µM (active).
For the compound `CCOC(=O)C(C)(C)Oc1ccc(Cl)cc1`, the outcome in assay [6] and in assay [13] was inactive.
Consider `CCCCC(CC)COC(=O)CC(C(=O)OCC(CC)CCCC)S(=O)(=O)O` (configuration not stated), for which the AC50 in the assay with Adra2b (gene 24174) was 22.4 µM (active); in [14], 38.3 µM (active). Further, the outcome in [8] was inactive.
For the compound `Cc1nc(C)nc(N2C[C@@H](C)N(c3ccnc([C@@H](C)O)n3)[C@@H](C)C2)n1`, the call in the assay with Adra2b (gene 24174) was inactive.

For orientation: AC50 means the concentration giving half of the maximal activity seen.
